PubChem BioAssay (NCI)
Several values for one entry are separate records, joined by “and”; a condition that tells them apart may be missing. Equal entries are not always repeated. The panel holds about 83,000 compounds, 20% with a hit somewhere; the sample as a whole holds those more often.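 Testing used 96-well plates and a 48-hour single-concentration exposure. Example: -40 means 40% of the starting cells died.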 Activity calls are given as the source filed them. How the source made its calls: active means growth percent below 10; inactive means the rest.

Legend:
Test in all cases: NCI-60 one-dose screen, 48 h (100 = growth as untreated, 0 = no growth, -100 = all killed)
Settings in all cases: 10 µM unless noted
DU-145 prostate = system: DU-145 prostate
K-562 leukemia = system: K-562 leukemia
MALME-3M melanoma = system: MALME-3M melanoma
MDA-MB-231 breast = system: MDA-MB-231 breast
RXF 393 renal = system: RXF 393 renal
SF-268 CNS = system: SF-268 CNS
SF-295 CNS = system: SF-295 CNS
SF-539 CNS = system: SF-539 CNS
UACC-257 melanoma = system: UACC-257 melanoma
M14 melanoma = system: M14 melanoma
HT29 colon = system: HT29 colon
SNB-75 CNS = system: SNB-75 CNS
SNB-19 CNS = system: SNB-19 CNS
U251 CNS = system: U251 CNS
PC-3 prostate = system: PC-3 prostate
SK-MEL-5 melanoma = system: SK-MEL-5 melanoma
UACC-62 melanoma = system: UACC-62 melanoma
LOX IMVI melanoma = system: LOX IMVI melanoma
HCT-15 colon = system: HCT-15 colon
SK-MEL-28 melanoma = system: SK-MEL-28 melanoma

SMILES | growth (DU-145 prostate) | growth (K-562 leukemia) | growth (MALME-3M melanoma) | growth (MDA-MB-231 breast) | growth (RXF 393 renal) | growth (SF-268 CNS) | growth (SF-295 CNS) | growth (SF-539 CNS) | growth (UACC-257 melanoma) | growth (M14 melanoma) | growth (HT29 colon) | growth (SNB-75 CNS) | growth (SNB-19 CNS) | growth (U251 CNS) | growth (PC-3 prostate) | growth (SK-MEL-5 melanoma) | growth (UACC-62 melanoma) | growth (LOX IMVI melanoma) | growth (HCT-15 colon) | growth (SK-MEL-28 melanoma)
CNc1ccc(N)cc1 | 121% (inactive) | 135% (inactive) | 98.1% (inactive) | 99% (inactive) | 214% (inactive) | 114% (inactive) | 108% (inactive) | 96.8% (inactive) | 137% (inactive) | 112% (inactive) | 107% (inactive) | 67.3% (inactive) | 104% (inactive) | 117% (inactive) | 96.4% (inactive) | 101% (inactive) | 89.3% (inactive) | 104% (inactive) |  | 
C=CCOc1ccc(N=NC(C#N)C#N)cc1 | 77.8% (inactive) | 38.2% (inactive) | 3.69% (active) | 69.7% (inactive) | 51.1% (inactive) | 102% (inactive) | 92.7% (inactive) | 87% (inactive) | 42.1% (inactive) | 66.4% (inactive) | 72.7% (inactive) | 74.3% (inactive) | 94% (inactive) | 84.6% (inactive) |  | 91.8% (inactive) | 47.7% (inactive) | 26% (inactive) | 56.9% (inactive) | 65.1% (inactive)
CCC(c1cccc(O)c1)C(CC)c1cccc(O)c1 (stereo unspecified) | 86% (inactive) | 17.1% (inactive) | 54.8% (inactive) | 64.2% (inactive) | 79.5% (inactive) | 63.7% (inactive) | 58.3% (inactive) | 39.1% (inactive) | 71.8% (inactive) | 23.8% (inactive) | 42% (inactive) | 42.7% (inactive) | 71.2% (inactive) | 45.5% (inactive) | 56.4% (inactive) | 32.3% (inactive) | 30.1% (inactive) | 57.8% (inactive) |  | 
CN1c2ccccc2C(C)(C)C12C=Cc1cc(O)ccc1O2 (stereo unspecified) | 52.1% (inactive) | 12% (inactive) | 69.1% (inactive) | 60.9% (inactive) | 57.1% (inactive) | 15.4% (inactive) | 55.9% (inactive) | 25.8% (inactive) | 56.7% (inactive) | 17.9% (inactive) | 55.9% (inactive) | 43.1% (inactive) | 61.1% (inactive) |  |  | 43.2% (inactive) | 30.2% (inactive) |  | 43.1% (inactive) | 64.5% (inactive)
C1=C(c2ccccc2)C(c2ccc(OCCN3CCCCC3)cc2)Oc2ccccc21 (stereo unspecified) | 77.1% (inactive) | 10.8% (inactive) | 2.37% (active) | 48.4% (inactive) | 20.4% (inactive) | 62.2% (inactive) | 52.7% (inactive) | 71.8% (inactive) | -40.6% (active) | -58% (active) | 1.98% (active) | 56.5% (inactive) | 53.7% (inactive) |  | 60.6% (inactive) | -95.5% (active) | -41% (active) |  | 23.2% (inactive) | -51.2% (active)
CNC(=O)N/N=C/c1ccc([N+](=O)[O-])o1 | 104% (inactive) | 96.5% (inactive) | 112% (inactive) | 97.6% (inactive) | 115% (inactive) | 94.2% (inactive) | 107% (inactive) | 110% (inactive) | 87.8% (inactive) | 102% (inactive) | 102% (inactive) | 114% (inactive) | 94.9% (inactive) |  | 92.7% (inactive) | 98.6% (inactive) | 88.9% (inactive) | 89.1% (inactive) | 107% (inactive) | 111% (inactive)
O=C1OCc2cccc3cccc1c23 | 107% (inactive) | 103% (inactive) | 107% (inactive) | 111% (inactive) | 102% (inactive) | 103% (inactive) | 102% (inactive) | 98.4% (inactive) | 94.3% (inactive) | 103% (inactive) | 105% (inactive) | 85.2% (inactive) | 104% (inactive) |  | 89.5% (inactive) | 101% (inactive) | 95.5% (inactive) |  | 94.6% (inactive) | 107% (inactive)
N#CSCc1ccc(CSC#N)c(Cl)c1 | 42.5% (inactive) | 33.8% (inactive) | 54.3% (inactive) | 52.5% (inactive) | 72.2% (inactive) | 65.8% (inactive) | 102% (inactive) | 58.8% (inactive) | 67.6% (inactive) | 50.7% (inactive) | 34.7% (inactive) | 32.2% (inactive) | 84% (inactive) |  |  | 65.2% (inactive) | 72.2% (inactive) |  | 37.1% (inactive) | 83.3% (inactive)
OC(CNc1ccnc2cc(Cl)ccc12)CNc1ccnc2cc(Cl)ccc12 | 57.4% (inactive) | 2.44% (active) | -77.9% (active) | -56.5% (active) | 97.4% (inactive) | 82.2% (inactive) | 71.6% (inactive) | -79.8% (active) | 93.5% (inactive) | 20.1% (inactive) | 7.67% (active) | 31.8% (inactive) | 41.3% (inactive) |  | 69.7% (inactive) | 53.7% (inactive) | 88.3% (inactive) | -79.2% (active) | 97% (inactive) | -82.7% (active)
CC(C)(C)c1ccc(O)c(C2CCCCC2)c1 | 102% (inactive) | 89.8% (inactive) | 115% (inactive) | 106% (inactive) | 90.9% (inactive) | 99.4% (inactive) | 130% (inactive) | 121% (inactive) | 86.6% (inactive) | 122% (inactive) | 87% (inactive) | 100% (inactive) | 122% (inactive) |  | 95% (inactive) | 96.3% (inactive) | 96.7% (inactive) | 104% (inactive) | 102% (inactive) | 110% (inactive)
C/C=C1\SC(=S)NC1=O | 110% (inactive) | 117% (inactive) | 92.9% (inactive) | 96.9% (inactive) | 114% (inactive) | 103% (inactive) | 102% (inactive) | 93.9% (inactive) | 95% (inactive) | 97.5% (inactive) | 108% (inactive) | 88.5% (inactive) | 102% (inactive) |  | 95.1% (inactive) | 99.8% (inactive) | 97.8% (inactive) |  | 98.9% (inactive) | 107% (inactive)
C[N+](C)=c1ccc2nc3c(cc(NCCCNc4cc5oc6cc(=[N+](C)C)ccc-6nc5c5ccccc45)c4ccccc43)oc-2c1 | -100% (active) | -0.99% (active) | 35.6% (inactive) | -36.2% (active) | 58.2% (inactive) | 55% (inactive) | 45% (inactive) | -9.59% (active) | 65.1% (inactive) | 28.9% (inactive) | -32.5% (active) | 39.6% (inactive) | -24.6% (active) |  |  | -96.3% (active) | 43.3% (inactive) | -45.5% (active) | -29.2% (active) | 64.8% (inactive)
O=Nc1ccccc1N=O | 91.2% (inactive) | 76.4% (inactive) | 74.9% (inactive) | 95.8% (inactive) | 101% (inactive) | 89.4% (inactive) | 85.9% (inactive) | 76.2% (inactive) | 80.9% (inactive) | 81.7% (inactive) | 81.6% (inactive) | 46.6% (inactive) | 88.6% (inactive) |  | 83.9% (inactive) | 87.2% (inactive) | 71.2% (inactive) | 60% (inactive) | 51.4% (inactive) | 92.9% (inactive)
Oc1ccc(/C=N/NC(=S)Nc2ccccc2)nc1 | 12.3% (inactive) | 14.1% (inactive) | 14.4% (inactive) | 49.3% (inactive) | 3.06% (active) | 18.7% (inactive) | 25.3% (inactive) | 1.01% (active) | 4.98% (active) | -34.8% (active) | 34.6% (inactive) | 31.4% (inactive) | 42% (inactive) |  |  | -45.3% (active) | -9.22% (active) | -18.7% (active) | 24.8% (inactive) | 43.1% (inactive)
CC(C)(C)CC(C)(C)c1ccc(OCCSC(=N)N)cc1 | 72.4% (inactive) | 0.322% (active) | -0.257% (active) | -7.07% (active) | 60.8% (inactive) | 55% (inactive) | -34.7% (active) | -6.57% (active) | 76.7% (inactive) | -48.5% (active) | 2.71% (active) | 77.7% (inactive) | 87% (inactive) |  | 72.2% (inactive) | 27.9% (inactive) | 66.5% (inactive) |  | 1.48% (active) | -72.7% (active)
O=C(O)C1C2CC3C(OC(=O)C31)C2Br (stereo unspecified) | 122% (inactive) and 107% (inactive) | 113% (inactive) and 110% (inactive) | 101% (inactive) and 93.5% (inactive) | 103% (inactive) and 115% (inactive) | 98.2% (inactive) and 93.5% (inactive) | 109% (inactive) and 106% (inactive) | 96.9% (inactive) and 101% (inactive) | 99.5% (inactive) | 82.7% (inactive) and 95% (inactive) | 96.7% (inactive) and 98.3% (inactive) | 84.9% (inactive) and 105% (inactive) | 106% (inactive) and 80.7% (inactive) | 97.3% (inactive) and 107% (inactive) |  |  | 103% (inactive) and 93.2% (inactive) | 93.5% (inactive) and 107% (inactive) | 101% (inactive) and 95.2% (inactive) | 97.3% (inactive) and 101% (inactive) | 100% (inactive) and 103% (inactive)
